Bioassay records as filed in PubChem.
Hits are enriched below; roughly 7.9% of the tested compounds scored in any of these assays.
Lassa entry inh: Lassa virus entry inhibition; Lassa virus pseudotype entry inhibition, cell reporter; Potency, µM (series often up to 37.9 µM), for inactives: at the highest dose activity change, negative = inhibition, actives largely listed as inhibitors; 1.2% of 300,000 active; AID 540256; calls by dose curve; tested in HEK293 cells; further: potency means the concentration at half of the fitted maximal effect; nearly all actives have a fitted effect of over 50% in size
HCV inh: HCV inhibition; Huh7.5.1 HCVcc-Cre infection, luciferase reporter, 44 h; Potency, µM (titrated, usually from 41.8 µM), without a hit: at the top dose activity change, negative = inhibition, usual class: inhibitors; 3.4% of 340,000 active; active means well fitted inhibition curve with a large enough effect; inconclusive means small, poorly fitted or top-dose-only effect, or another doubt; inactive means no such curve, though single readings can be large or run the other way; further: potency means the concentration at half of the fitted maximal effect
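Seed cells (1,000/well) for 4 h; treat with compound and infect with HCVcc-Cre, moi about 0.5. Incubate 44 h, then detect luciferase activity.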
HCMV antiviral: blocks human cytomegalovirus replication; HFF cells, HCMV-luciferase reporter, 72 h; stronger effect = lower value; activity change, negative = inhibition, % at 57.5 µM; 4.5% of 410,000 active; AID 1259415; in the data active means activity change below about -60%; inconclusive means no clear call, values can overlap the other calls; inactive means above about -39%
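Cell-based, HFFs, 1000 cells/well, 16 h 37C; cpds in DMSO + HCMV-luc, MOI 1 PFU/cell; 72 h 37C; OneGlo luminescence after 5 min RT; norm. to buffer vs Salinomycin 10uM.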
MARV entry inh: Marburg virus entry inhibition; Marburg virus pseudotyped entry inhibition, cell reporter; Potency, µM (highest dose often 37.8 µM), for the others: at the highest dose activity change, negative = inhibition, hits mostly inhibitors; 1.8% of 300,000 active; calls by dose curve; tested in HEK293 cells; further: potency means the concentration at half of the fitted maximal effect
FMDV antiviral: blocks foot and mouth disease virus; Potency, µM (titrated, usually from 57.9 µM), without a hit: at the highest dose activity change, negative = inhibition, usual class: inhibitors; FMDV antiviral cell-based qHTS; AID 1159524; 1.2% of 410,000 active; calls by dose curve; tested in HEK293T cells; further: read-out not given here; potency means the concentration at half of the fitted maximal effect; nearly all actives have a fitted effect of over 45% in size
An asterisk follows results filed as active; ? = inconclusive; . = no result given; [ ] = remark or other dose. On the % scale 0 is the no-effect control and ±100 the full control effect.

SMILES	Lassa entry inh	HCV inh	HCMV antiviral	MARV entry inh	FMDV antiviral
Cc1ccc(NC(=S)NC(=O)c2ccc(F)cc2)cc1S(=O)(=O)Nc1cccc(Cl)c1	?	?	-35.3	?	-33.3%
CN(C)c1ccc(/C=N/NC(=O)c2ccccc2)cc1	10µM*	-15.2%	24.6	-13.9%[46.1 µM]	-12.2%
CCCCCCN(CCCCCC)C(=O)Cc1c(-c2ccc(F)cc2)[nH]c2ccccc12	9.2µM*	?	-5.1	9.2µM*	-19.5%
CCOC(=O)Nc1nnc(-c2cccc(OC)c2)s1	-7.4%	-3.0%	-65.5*	16.6%	40.2%
CCNc1ncc2nc(-c3ccccc3)c(=O)n(-c3ccc(OC)cc3)c2n1	.	.	.	.	3.3%
c1ccc(COc2ccccc2CNC2CCCC2)cc1	.	?	-26.5	?	-23.2%
CCOC(=O)c1cc(-c2ccccc2)nc2nc(N(CC)CC)sc12	?	14.1µM*	-90.5*	?	-24.9%
CCn1c(O)c(N=NC(=O)CNC(=O)Cc2ccccc2)c2ccccc21	10.5%[46.1 µM]	-15.1%	-1.1	0.3%[46.1 µM]	-2.2%
CN1/C(=C\C(=S)NC(=O)c2ccccc2Cl)C(C)(C)c2ccccc21	5.7%	?	-83.8*	?	-14.1%
CC(C)(C)c1ccc([C@@H](O)CCCN2CCC(C(O)(c3ccccc3)c3ccccc3)CC2)cc1	.	.	.	-17.7%	.
COC(=O)c1[nH]c2ccc(F)cc2c1NC(=O)CCN1CCN(Cc2ccc3c(c2)OCO3)CC1	-15.4%	?	-15.0	-0.9%	?
COc1ccc(N(CC(=O)Nc2ccc3c(c2)OCO3)S(=O)(=O)c2ccccc2)c(OC)c1	-15.3%	?	-68.0*	0.0%	39.4%
CCOc1ccc2nc(N3CCC(C(=O)NCCCN4CCOCC4)CC3)sc2c1	-11.4%	?	37.3	?	1.3%
c1cc2cc(CNc3nc(NCC4CC4)nc4ccsc34)ccc2o1	.	.	-74.4*	.	?
O=C(CC(c1ccccc1)c1ccccc1O)NCc1ccccc1 (stereo not given)	?	9.8%	29.2	?	12.2%
Cc1ccc(-c2c[n+](CC(=O)Nc3cc(=O)n(C)c(=O)n3C)c3n2CCC3)cc1	11.1%	9.0%	-68.2*	4.1%	0.0%
CCOP(=O)(OCC)C(Nc1ccccn1)c1ccccc1 (stereo not given)	4.7%	7.5%	-27.9	1.7%	-11.6%
O=C(NCc1ccc(F)cc1)c1cc2cccc3c2n1CCS3	?	.	-69.7*	.	-17.5%
CC(C)(C)c1cc(NC(=O)CCSc2nnc3ccccn23)cc(C(C)(C)C)c1	-25.7%	3.98µM*	-30.0	?	-16.9%
COc1ccc(CC(=O)Nc2nc(-c3ccccc3)c(C(C)=O)s2)cc1OC	?	12.6µM*	?	11.2µM*	14.3%
O=C(CCCN1CCC(O)(c2ccc(Cl)cc2)CC1)c1ccc(F)cc1	?	?	16.6	10.3µM*	-15.9%
CCOc1cc(/C=C/c2nc3cc(C)c(C)cc3s2)ccc1OCC(=O)N1CCOCC1	-11.5%	-5.6%	-20.6	-18.6%	-13.0%
Cc1ccc(Cn2ncc3c(N4CCCC4)ncnc32)cc1	-0.2%	?	-27.6	-1.6%	-24.7%
CCN(CC)c1ccc(/C=N/NC(=O)c2cc3ccccc3[nH]2)cc1	.	?	-30.1	.	21.5%
O=C(CN1CCN(C(C(=O)Nc2cc(C(F)(F)F)ccc2Cl)c2ccccc2)CC1)NC1CC1 (stereo not given)	.	?	-22.0	.	39.8µM*
SMILES	Lassa entry inh	HCV inh	HCMV antiviral	MARV entry inh	FMDV antiviral
COc1ccc([N+](=O)[O-])cc1NCC(=O)Nc1cc(S(=O)(=O)N2CCCCC2)ccc1C	.	11.2µM*	-99.3*	.	-17.7%
Cc1ccc(S(=O)(=O)c2cn(CC(=O)Nc3ccc4c(c3)OCO4)c3ccccc3c2=O)cc1	-21.6%[46.1 µM]	.	7.8	0.2%[46.1 µM]	0.8%
COc1ccc(C(=O)Nc2ccc(Nc3ccccc3)cc2)cc1Br	-10.5%	8.91µM*	-33.3	-13.7%[46.1 µM]	?
CCOc1cccc(NCc2cc3c(C(C)(C)C)nn(-c4ccccc4)c3[nH]c2=O)c1	3.3%	12.6µM*	6.0	?	.
CCC1CN(CCNC(=O)c2cc(C(C)C)nn2C)Cc2cc(OC)ccc2O1 (stereo not given)	.	.	.	.	-29.5%
CCOC(=O)c1c(NC(=O)CSc2nc(-c3ccc(OC)cc3)cc(C(F)(F)F)n2)sc(C)c1C	11.6%[46.1 µM]	.	-15.0	-13.8%[46.1 µM]	-21.7%
Cc1c(-c2cccc(NC(=O)c3ccco3)c2)nc2ncccn12	9.4%	?	-76.0*	5.4%[46.1 µM]	-1.8%
COc1ccc(CN2CCC3(CCC(CNC(=O)c4ccco4)O3)CC2)c(OC)c1C (stereo not given)	.	.	.	.	-15.4%
O=c1cc2oc3cc(O)c(O)cc3c(-c3ccccc3O)c-2cc1O	.	-26.9%	.	.	0.0%
COC(=O)c1c(NC(=O)CN2CCCc3ccccc32)sc(C)c1C	-7.7%	?	?	-13.3%	13.8%
O=C1NC[C@H](c2ccccc2)N1	.	.	.	-12.7%[14.2 µM]	.
O=C(Nc1cccc(/C=C/c2ccccn2)c1)c1cc(Cl)ccn1	.	5.01µM*	68.1	24.0%[46.1 µM]	19.2%
O=C(Nc1ccc(Cl)cc1)Nc1nnc(CSCc2ccccc2)s1	24.4%	5.2%	-70.2*	5.9%	0.0%
O=C(Nc1ccccc1F)Nc1ccccc1N1CCCCC1	?	14.1µM*	-83.1*	-17.4%	?
O=C(Nc1ccc(Cl)c(S(=O)(=O)N2CCOCC2)c1)c1ccc2c(c1)OCCO2	?	10µM*	-62.3*	?	-23.1%
CCN1CCN(c2ccc(S(=O)(=O)N3CCCCC3)cc2NC(=O)c2ccccc2)CC1	-7.3%[46.1 µM]	8.7%	27.2	-6.5%	-5.1%
Cc1c(-c2cccc(NC(=O)Cc3ccccc3)c2)nc2ncccn12	26.5%[46.1 µM]	.	-19.4	.	43.6%
C=CCC1(CC=C)CCCN1C(=O)c1cc(COc2ccc(C)nc2)on1	.	0.794µM*	-75.6*	.	?
CC(C)Oc1ccccc1C1CC(=O)Nc2cc3c(cc21)OCCO3 (stereo not given)	?	?	-103.0*	?	?
O=C(CSc1nnnn1C1CC2CCC1C2)Nc1ccnc2ccccc12 (stereo not given)	?	-15.2%	-75.5*	?	39.8µM*
CCC(=O)Nc1nc2ccccc2n1Cc1ccccc1Cl	.	?	?	.	-19.9%
Cc1ccc(C(=O)Nc2ccc(-n3c(C)nc4ccccc4c3=O)cc2)cc1[N+](=O)[O-]	?	.	-31.2	.	?
CCCCCCc1cc2cc(C(=O)OCC)c(=O)oc2cc1O	.	-8.3%	-3.6	.	-17.2%
COc1ccc(C(CC(=O)O)NC(=O)c2cc3ccccc3oc2=O)cc1OC (stereo not given)	1.9%[46.1 µM]	.	18.1	-6.1%[46.1 µM]	-16.7%
Cc1ccc(S(=O)(=O)N(C)C)cc1NC(=O)c1cc(C(C)(C)C)nn1Cc1ccccc1	.	5.62µM*	-25.2	.	?
CCOC(=O)N1CCN(C(=O)C(NC(=O)c2ccc(C(C)(C)C)cc2)C(C)C)CC1 (stereo not given)	.	?	-61.7*	.	-27.8%
Cc1cccc(NC(=O)CN2C(=O)C(c3ccccc3)=NC23CCC(C)CC3)c1 (stereo not given)	?	.	-61.1*	?	-27.5%
C#Cc1cccc(-n2nnc(C(=O)OC)c2-c2ccccc2)c1	-22.2%	3.3%	-102.0*	-14.3%	?
COc1ccc(CCn2c(C3CCCCC3)nc3c(c(=O)c4ccccc4n3C)c2=O)cc1	.	3.55µM*	-13.8	.	?
